High-throughput results (PubChem)
In the library only some 1.5% were active in any assay of this set; here they are far more common.
TNFa cytotox: HUVEC cytotoxicity counter-screen, TNF alpha stimulated. HUVEC TNFalpha-stimulated, Hoechst cell count, imaging. cell count reduction, % at 2 µM. actives 0.17% (n = 93,000);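 active means cell count reduction exceeding the screen mean by over 5 SD, scaled to untreated wells per plate, cut at about 78% in these data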;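 further: cells counted after 24 h of TNF alpha exposure following the 1 h pretreatment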
IL1B NFkB pot: enhances IL-1B driven NFkB nuclear translocation | AID 819 | HUVEC IL-1B NFkB p65 nuclear translocation imaging | activation, % at 2 µM | actives 0.3% (n = 94,000);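 active means activation above 40%, about the mean plus 3 SD, also judged a hit on visual image review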;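 further: percent activation is computed from the nuclear over cytoplasmic p65 intensity ratio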
IL1B cytotox: HUVEC cytotoxicity counter-screen, IL-1B stimulated; HUVEC cell count loss, Hoechst imaging; cell count reduction, % at 2 µM; actives 0.41% (n = 94,000); AID 845;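 active means cell count reduction more than 3 SD above the screen-wide mean, cut at about 70% in these data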;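 further: normalized per plate to untreated control cells as the no-loss baseline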
IL1B NFkB inh: blocks IL-1B driven NFkB nuclear translocation in HUVEC cells; inhibition, % at 2 µM; HUVEC IL-1B NFkB p65 nuclear translocation imaging; actives 0.43% (n = 94,000); AID 796;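 active means inhibition above about 30% together with a positive call from visual inspection of the well image, limit read from the data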;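 further: nuclear over cytoplasmic p65 intensity ratio measured by imaging; 0% = IL-1B stimulated DMSO wells and 100% = unstimulated DMSO wells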
VCAM1 TNFa inh: reduces TNF alpha induced VCAM1 expression in HUVEC; HUVEC TNFa-induced VCAM-1 immunofluorescence, high-content imaging; inhibition, % at 2 µM; actives 0.48% (n = 95,000);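 active means inhibition above the batch mean plus 3 SD, with images confirmed as a hit by eye, cut at about 37% in these data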;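 further: 0% = TNF-stimulated DMSO wells and 100% = unstimulated control wells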
The depositor's hits bear a star; x = no result given.

SMILES | TNFa cytotox | IL1B NFkB pot | IL1B cytotox | IL1B NFkB inh | VCAM1 TNFa inh
CC(C(=O)c1cn(C)c2ccccc12)c1ccccc1 (stereo unspecified) | -18 | 4 | -9 | -4 | 0
CCCCn1c(O)c(C=Nc2c(C)n(C)n(-c3ccccc3)c2=O)c(=O)[nH]c1=O | -5 | 48* | -46 | -48 | 6
COc1cc2c3c(c1OC)-c1cc(O)ccc1CC3NCC2 (stereo unspecified) | 66 | 2 | 1 | -2 | 44*
O=C(COc1ccc(Cl)cc1)N1CCN(C/C=C/c2ccccc2)CC1 | -3 | 6 | -6 | -6 | 5
C=CCN1C(=O)NC(=O)/C(=C/c2cccn2C)C1=O | -38 | -41 | 2 | 41* | -24
O=C(c1cccn2c(=O)c3cc(Cl)ccc3nc12)N1CCC2(CC1)OCCO2 | 4 | -2 | -12 | 2 | -4
CN1CCc2nc3sc(C#N)c(N)c3c(-c3cccs3)c2C1 | 74 | -2 | 20 | 2 | 90*
CN1C(=O)C(C2(C#N)CCCCC2)C(=O)N(C)C1=O | -10 | 49* | 3 | -48 | 17
CN1C(=O)N(C)C(=O)C2(Cc3ccccc3N3CCOCC32)C1=O (stereo unspecified) | 32 | 11 | 14 | -11 | 66*
NC(=O)CN1C2CCC1CC(NC(=O)C1CC1)C2 (stereo unspecified) | 59 | -9 | 16 | 9 | 29
Cn1c(O)c(C(c2ccccn2)c2c(O)n(C)c(=S)[nH]c2=O)c(=O)[nH]c1=S | 5 | 3 | 91* | -3 | 1
C=CCN1C(=O)NC(=O)C(Cc2ccc(OC)c(OC)c2)C1=O (stereo unspecified) | -6 | -17 | 24 | 17 | 12
COC(=O)C[C@]1(C(=O)OC)CN(C#N)N(c2ccc(Cl)cc2)C12c1ccccc1-c1ccccc12 | x | -26 | -123 | 26 | 100*
CN1CCc2nc(N)c(C#N)c(-c3ccccc3)c2C1 | -21 | -6 | -31 | 6 | 15
CC/C(=C\C=C\[C@@H]1C=C[C@@H]2CCC[C@H]2[C@@H]1C(=O)c1ccc[nH]1)[C@@H]1O[C@@H]([C@@H](C)C(=O)O)CC[C@@H]1C | 17 | 8 | -28 | -8 | -5
O=C(CCCOc1ccc(Cl)cc1Cl)N1CCC2(CC1)OCCO2 | -5 | -97 | 85* | 97* | 16
O=P(C(c1ccc2c(c1)OCO2)N1CCOCC1)(N1CCOCC1)N1CCOCC1 (stereo unspecified) | -15 | 9 | -49 | -7 | 13
N=C(N)c1c(O)n(C2CCCCC2)c(=O)n(C2CCCCC2)c1=O | -18 | -7 | 6 | 7 | -2
